Data from PubChem BioAssay (Tox21).
A number with no mark means an inactive call. Records with an inconclusive call do not appear. Entries that show only a call come without a potency. Active and inactive are the calls of the source. Unless noted, calls follow the shape of the dose curve; as a rule, active = well fitted curve in the direction sought with a large enough effect in the repeat runs; inconclusive = weak or mixed curves; inactive = no such curve, though single readings can be large; an effect the other way counts as inactive or inconclusive.

Assays:
[1] = qHTS assay for small molecules that induce genotoxicity in human embryonic kidney cells expressing luciferase-tagged ATAD5 (AID 651632); also: nearly all actives have a fitted effect of over 15% in size; also: potency is read from the fitted curve at half-maximal effect
Method in brief: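 Genotoxicity read-out via ATAD5-luciferase: HEK293T cells, 16 hr compound incubation at 37C, Amplite detection.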

[2] = qHTS assay for small molecule agonists of the p53 signaling pathway - cell viability (AID 651633; calls by dose curve;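 also: p53RE-bla HCT reporter cells with a stable beta-lactamase p53 reporter; series mostly up to about 83 µM; nearly all actives have a fitted effect of over 30% in size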)
Method in brief: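 p53RE-bla cells, seeded at 4,000 per well and rested 5 h at 37 C/5% CO2, received compounds in DMSO for 16 h at 37 C. CellTiter-Glo was then added, and luminescence was read after 30 min at room temperature to gauge cytotoxicity.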

[3] = qHTS assay for small molecules that induce genotoxicity in human embryonic kidney cells expressing luciferase-tagged ATAD5 - cell viability (AID 651634; calls by dose curve; also: nearly all actives have a fitted effect of over 25% in size)
Method in brief: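 Live-cell protease activity (CellTiter-Fluor, fluorescence) indicates viability. HEK293T cells with luciferase-tagged ATAD5; 15.5 hr compound treatment at 37C.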

[4] = qHTS assay for small molecule disruptors of the mitochondrial membrane potential - cell viability (AID 720634; calls by dose curve; also: nearly all actives have a fitted effect of over 20% in size; also: potency is read from the fitted curve at half-maximal effect)
Method in brief: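 Human hepatoma HepG2 cells were treated for 1 hr with test chemicals, then given m-MPI dye and CellTiter-Glo. Cell viability reflects luminescence proportional to cellular ATP.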

[5] = qHTS assay to test for compound auto fluorescence at 590 nm (red) in HepG2 cells (AID 720674)
Method in brief: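 Intrinsic compound fluorescence in the red window (Ex/Em 540/590 nm) is measured in attached HepG2 cells exposed for 1 hr, DMSO vehicle as baseline, benchmarked to Rose Bengal sodium.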

[6] = qHTS assay to test for compound auto fluorescence at 460 nm (blue) in HEK293 cells (AID 720678)
Method in brief: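 Blue read-out at excitation 405 nm and emission 460 nm follows overnight compound exposure of HEK293 cells at 37C in 5% CO2. Activity is given as auto fluorescence equivalency to triamterene.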

[7] = qHTS assay to test for compound auto fluorescence at 590 nm (red) in HEK293 cells (AID 720679)
Method in brief: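 Red channel, Ex/Em 540/590nm; signal expressed as equivalency to Rose Bengal sodium. HEK293, 2,000 cells/well, 10% dialyzed FBS; 23 nL compound pinned after 4-5 hr attachment; overnight 37C/5% CO2 before reading.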

[8] = qHTS assay for small molecule disruptors of the mitochondrial membrane potential (AID 720635); also: potency is read from the fitted curve at half-maximal effect
Method in brief: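 HepG2 cells (2,000/well) attached overnight at 37C, then took compound for 1 hr at 37C, 5% CO2. Mito-MPS dye was added for 30 min; fluorescence was read at 490/535 nm (monomers) and 540/590 nm (aggregates).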

[9] = qHTS assay to test for compound auto fluorescence at 535 nm (green) in HepG2 cells (AID 720675)

| Compound | Potency [1] | Potency [2] | Potency [3] | Potency [4] | outcome [5] | outcome [6] | outcome [7] | Potency [8] | outcome [9] | fluorescence, relative to Rose Bengal [5] | fluorescence, % of triamterene [6] | fluorescence, % of fluorescent control [7] |
| --- | --- | --- | --- | --- | --- | --- | --- | --- | --- | --- | --- | --- |
| ClC(Br)Br | inactive | inactive | inactive | inactive | inactive | inactive | inactive | – | – | – | – | – |
| COP(=S)(OC)Oc1c(Cl)cc(C)cc1Cl | inactive | inactive | inactive | inactive | inactive | inactive | inactive | 24.3 µM (active) | – | – | – | – |
| O=C(Cc1ccccc1)OCc1ccccc1 | inactive | inactive | inactive | inactive | inactive | inactive | inactive | – | inactive | – | – | – |
| CC(Cl)(Cl)[N+](=O)[O-] | inactive | inactive | inactive | inactive | inactive | – | inactive | inactive | inactive | – | – | – |
| Cc1ncsc1CCCl | inactive | inactive | inactive | inactive | inactive | inactive | inactive | – | inactive | – | – | – |
| ClC(Cl)(Cl)C(Cl)(Cl)Cl | inactive | inactive | inactive | inactive | inactive | inactive | inactive | inactive | inactive | – | – | – |
| Cc1nc(N)nc(N)n1 | inactive | inactive | inactive | inactive | inactive | inactive | inactive | – | inactive | – | – | – |
| COc1cc(OC)nc(NC(=O)NS(=O)(=O)c2ncccc2C(=O)N(C)C)n1 | inactive | inactive | inactive | inactive | inactive | inactive | inactive | inactive | inactive | – | – | – |
| Cc1ncc2n1-c1ccc(Cl)cc1C(c1ccccc1F)=NC2 | 26.6 µM (active) | inactive | inactive | inactive | inactive | inactive | inactive | – | inactive | – | – | – |
| CSc1ccc(C(=O)C(C)(C)N2CCOCC2)cc1 | inactive | inactive | inactive | inactive | inactive | – | inactive | – | inactive | – | – | – |
| O=C(Nc1ccccc1)c1ccccc1I | inactive | inactive | inactive | inactive | inactive | inactive | inactive | – | inactive | – | – | – |
| ClC(Cl)Br | inactive | inactive | inactive | inactive | inactive | inactive | inactive | inactive | inactive | – | – | – |
| O=[N+]([O-])c1ccc2c3c(cccc13)CC2 | inactive | inactive | inactive | – | inactive | inactive | inactive | 24.3 µM (active) | inactive | – | – | – |
| COC(=O)C1=CCCN(C)C1 | inactive | inactive | inactive | inactive | inactive | – | inactive | inactive | inactive | – | – | – |
| CC1(C)COP(Oc2ccccc2)OC1 | inactive | inactive | inactive | inactive | inactive | inactive | inactive | inactive | – | – | – | – |
| CC(C)CC(N(C)C)C1(c2ccc(Cl)cc2)CCC1 (centres undefined) | inactive | inactive | inactive | inactive | inactive | inactive | inactive | – | – | – | – | – |
| CS(=O)(=O)c1cc(C(F)(F)F)ccc1C(=O)c1cnoc1C1CC1 | inactive | inactive | inactive | – | inactive | inactive | inactive | inactive | inactive | – | – | – |
| O=S(=O)(O)C(F)(F)C(F)(F)C(F)(F)C(F)(F)C(F)(F)C(F)(F)F | inactive | inactive | inactive | inactive | inactive | inactive | inactive | – | – | – | – | – |
| CCOP(=S)(OCC)SCSc1ccc(Cl)cc1 | inactive | inactive | inactive | inactive | inactive | inactive | inactive | inactive | inactive | – | – | – |
| COc1cc(C[C@@H](C)N)c(OC)cc1C | inactive | inactive | inactive | inactive | inactive | – | inactive | inactive | inactive | – | – | – |
| N#Cc1c(Cl)cccc1Cl | inactive | – | inactive | – | inactive | inactive | inactive | – | inactive | – | – | – |

| Compound | Potency [1] | Potency [2] | Potency [3] | Potency [4] | outcome [5] | outcome [6] | outcome [7] | Potency [8] | outcome [9] | fluorescence, relative to Rose Bengal [5] | fluorescence, % of triamterene [6] | fluorescence, % of fluorescent control [7] |
| --- | --- | --- | --- | --- | --- | --- | --- | --- | --- | --- | --- | --- |
| CC(=O)C(Cl)Cl | inactive | – | inactive | – | inactive | inactive | inactive | – | – | – | – | – |
| CCN(CC)c1nc(C)cc(OP(=S)(OC)OC)n1 | inactive | inactive | inactive | – | inactive | inactive | inactive | – | inactive | – | – | – |
| C#CCN1C(=O)COc2cc(F)c(N3C(=O)C4=C(CCCC4)C3=O)cc21 | inactive | – | inactive | – | inactive | – | inactive | – | inactive | – | – | – |
| CCSC(=O)N(CC)C1CCCCC1 | inactive | inactive | inactive | – | inactive | inactive | inactive | – | inactive | – | – | – |
| C=CCC1=C(C)[C@@H](OC(=O)[C@@H]2[C@@H](C=C(C)C)C2(C)C)CC1=O | inactive | – | inactive | 61.1 µM (active) | inactive | inactive | inactive | 15.4 µM (active) | inactive | – | – | – |
| O=c1oc2ccccc2c(O)c1C1CCCc2ccccc21 (centres undefined) | inactive | – | inactive | – | inactive | – | inactive | 13.7 µM (active) | inactive | – | – | – |
| c1cc2c(c(N3CCNCC3)c1)OCCO2 | inactive | – | inactive | inactive | inactive | inactive | inactive | – | inactive | – | – | – |
| COC(=O)c1ccccc1S(=O)(=O)NC(=O)Nc1nc(C)cc(C)n1 | inactive | inactive | – | inactive | inactive | inactive | inactive | – | inactive | – | – | – |
| O=C1OC(=O)C2C1C1(Cl)C(Cl)=C(Cl)C2(Cl)C1(Cl)Cl (centres undefined) | inactive | – | inactive | inactive | inactive | inactive | inactive | – | inactive | – | – | – |
| CCN(CC)CCOC(=O)C(C)(c1ccccc1)c1ccccc1 | inactive | inactive | inactive | – | inactive | inactive | inactive | – | – | – | – | – |
| CCCCOP(=O)(O)OCCCC | inactive | – | inactive | inactive | inactive | inactive | inactive | inactive | inactive | – | – | – |
| CCCSP(=S)(OCC)Oc1ccc(Cl)cc1Cl (centres undefined) | inactive | – | inactive | – | inactive | inactive | inactive | – | inactive | – | – | – |
| CCOP(=O)(N=C1SCCS1)OCC | inactive | – | inactive | inactive | inactive | inactive | inactive | – | inactive | – | – | – |
| OCCBr | inactive | – | inactive | inactive | inactive | inactive | inactive | inactive | inactive | – | – | – |
| COc1ccc2c(c1OC)CN1CCc3cc4c(cc3C1C2)OCO4 (centres undefined) | inactive | inactive | inactive | – | – | – | – | – | – | 0.552% [at 18.6 µM] | -0.105% [at 18.6 µM] | -0.125% [at 18.6 µM] |
| Cc1ccccc1CO[C@@H]1C[C@@]2(C(C)C)CC[C@]1(C)O2 | inactive | inactive | inactive | – | inactive | inactive | inactive | – | – | – | – | – |
| Nc1cc2c3c(c1)C(c1ccccc1)=N[C@@H](NC(=O)c1cccnc1)C(=O)N3CC2 | inactive | – | inactive | – | inactive | – | inactive | – | inactive | – | – | – |
| CCc1cc2c(s1)-n1c(C)nnc1CN=C2c1ccccc1Cl | 26.6 µM (active) | – | inactive | – | inactive | inactive | inactive | – | inactive | – | – | – |
| O=[N+]([O-])c1cc(Cl)c(Cl)c(Cl)c1 | inactive | – | inactive | inactive | inactive | inactive | inactive | – | inactive | – | – | – |
| CCOP(=S)(Oc1cnc(C(C)(C)C)nc1)OC(C)C (centres undefined) | inactive | – | inactive | inactive | inactive | inactive | inactive | – | inactive | – | – | – |
| CCOP(=S)(OCC)SCSP(=S)(OCC)OCC | inactive | inactive | inactive | – | inactive | inactive | inactive | – | inactive | – | – | – |
